In ChEMBL document CHEMBL3988442, “University of Dundee, Small-Polar-MMV Screening Library” (2021):
Screen size: about 69,000 compounds; about 950 (1.4%) showed an effect of 50% or more. Only a selection was taken, and strong results are over-represented in it overall.

system: Mycobacterium tuberculosis; test: Cornell M. t heat shock assay; format: functional, organism-based; parameters: dose or concentration left out as unconfirmed; further: in the data most compounds retested in dose-response had high values

SMILES	Percent Effect
CCN(Cc1cccnc1)CC1CCCO1 (stereo not given)	-42.47%
CN(C)CC1CN(Cc2cccc(C#N)c2)Cc2nccn2C1.O=C(O)C(F)(F)F.O=C(O)C(F)(F)F (stereo not given)	-5.749%
Cc1nccc(CN2CC[C@H](Oc3cccc(F)c3)[C@@](C)(O)C2)n1	-10.08%
Cc1cnn(CC2CCCN2Cc2nc(N)c3ccccc3n2)c1 (stereo not given)	64.38%
Cc1ccc(C(=O)N2CCC3(CCN(C(=O)c4cccnc4)C3)CC2)o1.O=C(O)C(F)(F)F	1.785%
COC(=O)N1CCC(Nc2cccc(F)c2C(C)=O)CC1	5.265%
Cc1ccc(C2(O)CCN(Cc3nc(C)n4ccccc34)CC2)nc1	43.96%
Cn1cc(CN2CCCC23CCN(C(=O)c2cccs2)CC3)cn1.O=C(O)C(F)(F)F	-13.39%
Cc1cccc(CN2CCC(NCC3CNc4cc(C)nn4C3)CC2)c1 (stereo not given)	108.8%
Cc1noc(CNc2c(N3CCCC3)cccc2N2CCCC2)n1	25.1%
Fc1ccc(CN2CCC3(CC2)CC(c2cccnc2)CO3)cc1.O=C(O)C(F)(F)F.O=C(O)C(F)(F)F (stereo not given)	-26.17%
CC(C)N1CCO[C@H]2CN(C(=O)c3ccccn3)C[C@H]21.O=C(O)C(F)(F)F.O=C(O)C(F)(F)F	-26.06%
CCc1n[nH]c(C(=O)NCCn2ccc(C)n2)c1C	-5.809%
Cc1cc(NCCNc2cccnc2)nc(N)n1	-13.91%
O=C(Nc1ccccc1)c1ccc2c(c1)C1(CCCCC1)CN2.O=C(O)C(F)(F)F	67.01%
CCC(C)NC(=O)Cn1c(Nc2cc(C)cc(C)c2)nc(C)cc1=O (stereo not given)	104.5%
NC(=O)Cn1c(SCc2noc(-c3ccsc3)n2)nnc1C1CC1	-1.649%
Cc1nc(CN(C)C2CCN(Cc3cccc4cccnc34)C2)no1 (stereo not given)	19.87%
CCCc1cc(=O)n(CC(N)=O)c(-n2nc(C)cc2C)n1	28.09%
CCN1CCN(C)C(=O)C12CCN(Cc1csc(C)n1)CC2.O=C(O)C(F)(F)F	25.71%
Cc1occc1C(=O)NCC(=O)NCCOc1ccc2c(c1)CCC2	50.55%
Cc1nc(C2CN(Cc3scnc3C)CCO2)cc(N(C)C)n1 (stereo not given)	-20.95%
Cc1cnc(N2CCc3c(CNc4ccnc(C)n4)cncc3C2)nc1.Cl	12.07%
CC(C)(C)c1ncc(CNc2ccccc2Cn2cncn2)s1	-19.95%

SMILES	Percent Effect
O=c1[nH]c2ccccc2cc1CN(Cc1ccccn1)CC1CCCO1 (stereo not given)	51.43%
O=C(O)CC(O)(CC(=O)O)C(=O)O.O[C@@]1(c2ccccn2)CC[C@H]2CN(Cc3cccc(Cl)c3Cl)C[C@H]21	14.33%
CCc1ncnc2c1CCN(C(=O)c1ccccn1)CC2.O=C(O)C(F)(F)F	-22.3%
Cc1cccnc1NC(=O)C1(n2cnnn2)CCCCC1	10.66%
Cn1cnc2c1CCN(Cc1csc(-c3ccsc3)n1)C2	121.8%
O=C(O)C(F)(F)F.O=C(c1cccnc1)N1CCC2(CCN(C(=O)c3ccco3)CC2)C1	23.94%
CN(Cc1noc(C2CC2)n1)C1CCN(Cc2ccncc2)C1 (stereo not given)	51.32%
COCC(=O)N1CCCC1c1cccc(Nc2ncc(C)s2)n1 (stereo not given)	102.5%
Cc1nc(CN2CCCC(N(C)CCc3cccs3)C2)no1 (stereo not given)	86.93%
c1cnn(CCNCc2csc(-c3ccc4c(c3)OCO4)n2)c1	65.17%
CC(N)Cc1ccccc1Sc1ccccc1.O=C(O)/C=C\C(=O)O (stereo not given)	31.83%
CN(C)CCOCC1CN(Cc2cccs2)Cc2ccnn2C1.O=C(O)C(F)(F)F.O=C(O)C(F)(F)F.O=C(O)C(F)(F)F (stereo not given)	-22.31%
Fc1ccc(-c2nc(CNCCn3cccn3)cs2)cc1	66.63%
O=C(N1CCCC1)N1CCOCC2(CCN(Cc3cccs3)C2)C1.O=C(O)C(F)(F)F (stereo not given)	-28.46%
COc1cccc(CC2CCCN2Cc2nccn2C)c1 (stereo not given)	0.2214%
CS(=O)(=O)NCc1cc(=O)n2c(n1)CN(CC1CC1)CCC2.O=C(O)C(F)(F)F	5.307%
O=C(O)C(F)(F)F.O=C([C@@H]1C[C@@H]2CCN(Cc3ccc4c(c3)OCO4)C[C@@H]2O1)N1CCCC1	-15.24%
CS(=O)(=O)N1CCC(C(=O)NC(Cc2ccsc2)c2ccccn2)CC1 (stereo not given)	-2.015%
CC(CCc1ccco1)NC(=O)Nc1cc(C(F)(F)F)c[nH]c1=O (stereo not given)	102.3%
CCOc1ccc2c(c1)CN(Cc1nc3c(cnn3C)c(=O)[nH]1)CC2	-1.196%
Cc1ccc2c(c1)C(NCc1nccn1Cc1ccccc1)CCCO2 (stereo not given)	102%
CS(=O)(=O)N1CCN(c2cc(N3CCCC3CO)ncn2)CC1 (stereo not given)	-0.07305%
Cc1ccc(CN2CCn3c(COc4cccnc4)cnc3C2C)o1.O=C(O)C(F)(F)F.O=C(O)C(F)(F)F (stereo not given)	17.82%
Cc1ccc(-c2nc(CN3CCn4c(C)nnc4C3)cs2)o1	-2.255%

SMILES	Percent Effect
O=C(C[C@@H]1COC[C@H]2CN(CC3CC3)C[C@@H]12)NCc1cccnc1.O=C(O)C(F)(F)F.O=C(O)C(F)(F)F	9.594%
C[C@H](N)Cn1nc(-c2cccs2)oc1=O.Cl	-14.47%
Cc1cc(CNc2cncc(C(=O)N(C)C)n2)c2[nH]c(C)c(C)c2c1	-11.36%
CC(=O)N1N=C(Cc2ccccc2)OC1C(=O)NCC(=O)OC(C)(C)C (stereo not given)	11.49%
O=C(O)C(F)(F)F.O=C(c1ccno1)N1CCO[C@@H]2CC(COCc3ccccn3)C[C@H]21 (stereo not given in full)	1.135%
CN(Cc1cccnc1)[C@@H]1CN(C(=O)CC2CC2)[C@@H]2CCCO[C@H]12.O=C(O)C(F)(F)F.O=C(O)C(F)(F)F	-21.3%
CCN(CC)S(=O)(=O)CC(=O)N1CCc2ccc(F)cc21	-19.64%
Cc1nc2c(c(NCc3cc4ccccc4s3)n1)CCNCC2	-9.753%
C=C(C)CN1CCN(Cc2cnc(-c3ccccc3C)nc2)CC1.O=C(O)CC(O)(CC(=O)O)C(=O)O	1.349%
CN(C)c1nc(N)nc(CN2CCCC2c2cccs2)n1 (stereo not given)	97.97%
CNC(=O)c1cn(C(C)(C)C)c2ncccc12	4.278%
Cc1nnc([C@@]23CCO[C@@H]2CCN(S(=O)(=O)c2cccnc2)C3)o1	18.46%
CNC(=O)[C@H]1CO[C@H]2CCN(Cc3ccc4ccccc4n3)C[C@H]2C1.O=C(O)C(F)(F)F.O=C(O)C(F)(F)F	-6.104%
CCCc1nc(CNC(=O)Cc2csc(C)n2)cs1	8.263%
COc1ccc(CN2C[C@@H](OCc3ccccn3)[C@H]3COC[C@H]32)cc1.O=C(O)C(F)(F)F.O=C(O)C(F)(F)F	-14.6%
Cc1nc(C)n(CC2CCCN2Cc2nc(C)c3ccccc3n2)n1 (stereo not given)	-0.1749%
CN(Cc1cccnc1)[C@@H]1CN(C(=O)c2ccno2)[C@@H]2CCCO[C@H]12.O=C(O)C(F)(F)F.O=C(O)C(F)(F)F	0.2387%
CCC(C)(N)c1nc(C(C)C)cc(=O)[nH]1.Cl (stereo not given)	7.893%
O=C(NC1CC1)[C@H]1C[C@H]2OCC[C@H]2N(Cc2cccnc2)C1.O=C(O)C(F)(F)F.O=C(O)C(F)(F)F	0.4638%
Cc1nc(CN2CCC3(CC2)CC(c2cccnc2)C(=O)N3C)cs1.O=C(O)C(F)(F)F.O=C(O)C(F)(F)F (stereo not given)	40.95%
O=C(O)C(F)(F)F.O=C(O)C(F)(F)F.c1cnc(N2CCC3(CCN(Cc4ccncc4)CC3)CC2)nc1	6.802%
CS(=O)(=O)CCC(=O)Nc1nccn1Cc1ccccc1Cl	51.39%
CN1CC(=O)N(c2ccsc2)CC12CCN(C(=O)Nc1ccccc1)C2.O=C(O)C(F)(F)F (stereo not given)	-18.81%
Cc1nc(NCc2ccc(C)o2)cc(C2CCNCC2)n1	-22.33%

SMILES	Percent Effect
FC1(F)CCN(Cc2ccncc2)CC12CCN(c1cccnc1)C2.O=C(O)C(F)(F)F.O=C(O)C(F)(F)F.O=C(O)C(F)(F)F (stereo not given)	-5.593%
Cc1cccc(CN2CCO[C@H]3[C@@H](OCc4ccncc4)CC[C@@H]32)n1.O=C(O)C(F)(F)F.O=C(O)C(F)(F)F.O=C(O)C(F)(F)F	-9.598%
CC(=O)Nc1nc(C(=O)N2CCCC(c3cc(C)[nH]n3)C2)cs1 (stereo not given)	-17.82%
CN1CCCCC1c1ncc2c(n1)CCN(Cc1ccccc1Cl)C2 (stereo not given)	87.15%
CNc1nc(C2CCCN2)nc2c1CCN(S(=O)(=O)C1CCCCC1)C2.Cl (stereo not given)	12.62%
CCOc1ccc(Br)cc1-c1cc(N)[nH]n1.Cl	3.82%
Cn1ccnc1CN1C[C@@H]2[C@@H](C1)OCC(=O)N2CC1CCCC1.O=C(O)C(F)(F)F	-35.26%
Cc1c(NCc2ccc(C#N)cc2)cccc1S(=O)(=O)NC1CC1	50.41%
CS(=O)(=O)N1CCC2(CC1)COC(COc1ccccn1)C2.O=C(O)C(F)(F)F (stereo not given)	-12.81%
Cn1cc(C[C@H]2[C@H](O)CCN2CC2CC2)cn1.O=C(O)C(F)(F)F	6.686%
CCc1noc(CNc2c(F)cccc2-n2cccn2)n1	-3.038%
Cc1[nH]c2ccccc2c1CCNc1ncnc2c1CCNCC2	1.152%
CC(C)(C)C(=O)N1C[C@H](c2ccsc2)[C@H]2CN(C3CCCC3)CC[C@H]21.Cl	-4.306%
CCCN(CC1CC1)C(=O)CN1CCCC1c1cnn(C)c1 (stereo not given)	3.305%
Cn1ccnc1CN(Cc1ccccn1)Cc1ccccc1Cl.O=C(O)CC(O)(CC(=O)O)C(=O)O	102.4%
CSc1ccccc1C(=O)N1C[C@H]2CC[C@@H]1CN(C(=O)C1CCC1)C2	6.914%
CC(C)NC(=O)[C@H]1C[C@@H]2CN(C(=O)NCCc3ccccc3)C[C@H]1O2	-3.811%
CN(C)C(=O)COC1COC2(CCN(CC3CCOCC3)CC2)C1.O=C(O)C(F)(F)F (stereo not given)	-2.67%
CN(Cc1cc2n(n1)CCNC2)Cc1n[nH]c2c1CCC2	-1.948%
c1cnnc(N2CCCC2CNCc2nc(C3CC3)no2)c1 (stereo not given)	52.74%
Cc1cccc(C)c1CCNC(=O)N1CCCC2(C1)OCCO2	5.49%
O=C(Cn1c(=O)oc2ccccc21)NCC(O)c1ccc2c(c1)CCO2 (stereo not given)	-3.535%
COc1ccc(Cl)cc1CS(=O)(=O)Cc1nc(C2CC2)no1	45.18%
